FMDV inh – High Throughput Screening for Foot and Mouth Disease Virus Antivirals; FMDV antiviral cell-based qHTS; Potency, µM (doses to about 57.9 µM), usual class: inhibitors; 1.2% of 410,000 active; AID 1159524, 2015; calls by dose curve; tested in HEK293T cells; note: read-out not given here; nearly all actives have a fitted effect of over 45% in size
VACV mCherry inh – qHTS for Stage-Specific Inhibitors of Vaccinia Orthopoxvirus: mCherry Reporter Primary qHTS | Vaccinia virus mCherry reporter infection, fluorescence | Potency, µM (highest dose often 36.5 µM), actives largely listed as inhibitors | 0.63% of 310,000 active; calls by dose curve; tested in A549 cells; note: nearly all actives have a fitted effect of over 35% in size
VACV Venus inh – qHTS for Stage-Specific Inhibitors of Vaccinia Orthopoxvirus: Venus Reporter Primary qHTS; Potency, µM (highest dose often 36.5 µM), actives largely listed as inhibitors; Vaccinia virus Venus reporter expression, fluorescence; AID 720580, 2013; 0.46% of 330,000 active; calls by dose curve; tested in A549 cells; note: nearly all actives have a fitted effect of over 30% in size
HCMV inh – qHTS Assay for inhibitors of the human cytomegalovirus (HCMV). activity change, negative = inhibition, % at 57.5 µM. 4.5% of 410,000 active. HFF cells, HCMV-luciferase reporter, 72 h; hits give low values; in the data active = activity change below about -60%; inconclusive = no clear call, values can overlap the other calls; inactive = above about -39%
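Two-dose cell screen: HFF monolayers treated with compounds and infected with luciferase-expressing HCMV at 1 PFU/cell, 72 h at 37C, then lysed for luciferase measurement.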
HCV inhibitor – qHTS Assay for Inhibitors of Hepatitis C Virus (HCV); 3.4% of 340,000 active; Huh7.5.1 HCVcc-Cre infection, luciferase reporter, 44 h; Potency, µM (doses to about 41.8 µM), hits mostly inhibitors; AID 651820, 2012; active = well fitted inhibition curve with a large enough effect; inconclusive = small, poorly fitted or top-dose-only effect, or another doubt; inactive = no such curve, though single readings can be large or run the other way
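Infectious HCVcc-Cre (~0.5 moi) was added to cells just after compound, with cells seeded 4 h earlier at 1,000 per well. Luciferase activity after 44 h culture reported infection; substrate was incubated 15 min at room temperature before reading.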
Of the large screens only hits and unclear results are named; the others gave an inactive call; ! = not confirmed by another sample. Sampled rows, rich in hits. Any-hit rate of the full collection: about 7.3%.

COc1ccccc1Cn1ccn(Cc2c(F)cccc2Cl)c(=O)c1=O	none (no result: HCV inhibitor)
Cc1ccccc1Nc1nc(-c2cccnc2)nc2ccccc12	FMDV inh inconclusive, VACV mCherry inh inconclusive, HCV inhibitor inconclusive
Cc1ccccc1C(=O)N1CCN(c2ccc(NC(=O)c3ccc4c(c3)OCCO4)cc2)CC1	FMDV inh 7.1µM, VACV mCherry inh inconclusive, HCMV inh -89, HCV inhibitor 8.9µM
CN(Cc1ccc(Cl)c(Cl)c1)C(=O)c1ccccc1SCC(=O)N1CCCC1	HCMV inh -98.6
CC1(C)N=C(N)N=C(N)N1c1cccc(CC(=O)Nc2ccccc2)c1	VACV Venus inh inconclusive, HCMV inh -82 (no result: HCV inhibitor)
CC(C)N(Cc1nc(-c2ccccc2)no1)C(=O)c1ccc([N+](=O)[O-])cc1	HCV inhibitor 22.4µM
Cc1ccccc1OCC(=O)NNC(=O)Cn1[nH]c(=O)c2ccccc2c1=O	none
CNS(=O)(=O)c1cc(-c2nn3c(C)nnc3c3ccccc23)ccc1C	HCMV inh -62 (no result: HCV inhibitor)
Cc1ccc(OCc2nnc(SCC(=O)Nc3ccccc3C(C)C)o2)cc1	none (no result: HCV inhibitor)
Cc1cccc(/C=N/Nc2cc(N3CCOCC3)nc(N3CCOCC3)n2)c1	VACV mCherry inh inconclusive, VACV Venus inh inconclusive, HCV inhibitor 6.3µM
COc1cc(NC(=O)C2CC(c3c(F)cccc3Cl)=NO2)cc(OC)c1OC (stereo not drawn)	FMDV inh 25µM, HCV inhibitor 25µM
COc1ccc(Nc2c(-c3ccc(C)o3)nc3cc(C)ccn23)cc1	none (no result: HCV inhibitor)
COc1cc(-c2nccc3[nH]nc(-c4ccccc4)c23)cc(OC)c1OC	none (no result: FMDV inh, VACV mCherry inh, VACV Venus inh, HCV inhibitor)
O=[N+]([O-])c1ccc(Cl)c(/C=N/N2CCN(Cc3ccc(Cl)cc3)CC2)c1	none (no result: VACV mCherry inh, VACV Venus inh)
CCCCn1nc(NC(=O)CCC)c2cc3cc(OC)ccc3nc21	none
Nc1c(C(=O)C2CC2)sc2nc(-c3ccccc3)cc(C(F)(F)F)c12	HCMV inh -77.1 (no result: VACV mCherry inh, VACV Venus inh)
CC1(C(=O)NC2CCCCCC2)CCN1C(=O)Cc1ccc(-c2ccccc2)cc1 (stereo not drawn)	FMDV inh inconclusive, HCMV inh inconclusive (no result: HCV inhibitor)
Cc1ccc(S(=O)(=O)N2CCN(C(=O)Cc3ccccc3)CC2)cc1C	none (no result: VACV mCherry inh, VACV Venus inh)
Cc1cccc(/C=C/c2onc(C)c2[N+](=O)[O-])n1	FMDV inh 14µM, HCMV inh -109, HCV inhibitor inconclusive
S=c1[nH]nc(CN2CCCCC2)n1Cc1ccccc1	HCMV inh -82
COCCn1c(C)cc(C(=O)CSc2ccc(NC(C)=O)cc2)c1C	none (no result: VACV mCherry inh, VACV Venus inh)
CC(=O)N(C(C)=O)c1ccc(Oc2ccc(Oc3ccc(N(C(C)=O)C(C)=O)cc3)cc2)cc1	VACV Venus inh inconclusive (no result: HCV inhibitor)
Cc1cccc(N(C(=O)C(F)(F)F)C(C(=O)NC2CCCCC2)c2cccs2)c1 (stereo not drawn)	none
CCCCCCNCC(=O)N1CCC(Cc2ccccc2)CC1	HCV inhibitor inconclusive
CCn1c(N)nc2c1c(=O)n(C)c(=O)n2C	none
CCN(CC(=O)NCc1ccc(F)cc1)C(=O)CN1CCN(c2cc(Cl)ccc2C)CC1	FMDV inh inconclusive, HCV inhibitor 6.31µM
COc1ccc(NC(=O)CSc2nc3nc(C)c(Cc4ccccc4)c(C)n3n2)cc1OC	HCMV inh -66.3 (no result: HCV inhibitor)
CCn1c(/C=C/Nc2ccccc2)[n+](CC)c2ccc(Cl)cc21	FMDV inh inconclusive
CCN(CC(=O)Nc1cc(Cl)ccc1C)C(=O)C1CCCCC1	HCMV inh -61
COc1ccccc1OCc1ccc(C(=O)Nc2ccncc2)o1	FMDV inh 14.1µM, HCMV inh inconclusive, HCV inhibitor inconclusive (no result: VACV mCherry inh, VACV Venus inh)
CC(=O)Nc1c(C)nn(-c2ccccc2)c1N1CCC(C(=O)Nc2ccc(F)cc2Cl)CC1	none (no result: HCV inhibitor)
COc1cc(=O)n2c(c1C(=O)N(C)Cc1nonc1C)CCN(Cc1cccc3ccccc13)CC2	none (no result: HCMV inh, HCV inhibitor)
Cc1ccc(-c2ccc(=O)n(Cc3ccc(F)cc3)n2)cc1	HCMV inh -63!
CC(C)(C)C(=O)CN1C2=NCCCN2c2ccccc21	none (no result: VACV mCherry inh, VACV Venus inh)
O=C(c1ccncc1)N1CCC2(CCCN(c3ccccn3)C2)CC1	none (no result: VACV mCherry inh, VACV Venus inh, HCMV inh, HCV inhibitor)
CSC1=C(C#N)C(=O)NC(c2ccc(Cl)cc2)S1 (stereo not drawn)	FMDV inh 20µM
CN(Cc1ccccc1)C(=O)COC(=O)c1ccccc1SCC(=O)N1CCCC1	HCMV inh -60.8
O=C(Nc1ccc2oc(-c3ccccc3F)nc2c1)c1ccc2c(c1)OCCO2	FMDV inh 35µM, HCMV inh inconclusive, HCV inhibitor inconclusive
COc1cc(=O)n2c(c1C(=O)N(C)Cc1cscn1)CCN(C(=O)c1ccc(C)c(C)c1)CC2	none (no result: HCMV inh, HCV inhibitor)
O=C(c1ccc(F)cc1F)N1CCN(c2ccccn2)CC1	none
Cc1c(C(=O)NCCC2=CCCCC2)oc2ccc(S(=O)(=O)N3CCOCC3)cc12	FMDV inh 14µM, HCMV inh -69, HCV inhibitor 10µM (no result: VACV mCherry inh, VACV Venus inh)
O=C(c1ccc(S(=O)(=O)N2CCCC2)cc1)N1CCCCCC1	HCMV inh inconclusive (no result: VACV mCherry inh, VACV Venus inh)
CCC(=O)Oc1c(Sc2ccc(Cl)cc2)c(C)nn1C(C)(C)C	none (no result: HCV inhibitor)
O=C(NCCN1CCN(C(=O)c2ccc(Br)cc2)CC1)c1ccc(Br)cc1	FMDV inh inconclusive, HCMV inh -66.3, HCV inhibitor inconclusive
O=C(Nc1nonc1-c1ccc(F)cc1)c1ccco1	HCMV inh inconclusive (no result: VACV mCherry inh, VACV Venus inh)
CCOC(=O)C1=C(C)NC(=O)NC1c1ccc2c(c1)OCO2 (stereo not drawn)	none
NC(=S)N/N=C1\CCSc2ccc(Cl)cc21	VACV mCherry inh inconclusive, VACV Venus inh inconclusive, HCMV inh -99, HCV inhibitor inconclusive
CC1COCC(C)N1C1=C(Cl)C(=O)c2ccccc2C1=O (stereo not drawn)	FMDV inh 40µM, HCV inhibitor 11µM
COCCN(Cc1ccco1)C(=O)c1cc2c(=O)[nH]c3ccc(C)cc3c2s1	none (no result: HCV inhibitor)
CCOc1ccccc1C(=O)NCC(c1ccc(N(C)C)cc1)N1CCc2ccccc21 (stereo not drawn)	none (no result: HCV inhibitor)
O=C(NCc1cccnc1)/C(=C\c1ccc(-c2ccc(Cl)c(Cl)c2)o1)S(=O)(=O)c1ccccc1	FMDV inh inconclusive, VACV mCherry inh inconclusive, VACV Venus inh 11.2µM, HCMV inh -102.2, HCV inhibitor 11.2µM
O=C(NCc1cccc(Cl)c1)c1cccn1-c1nnc(N2CCCC2)s1	HCMV inh inconclusive (no result: HCV inhibitor)
CSCCC(NC(=O)c1cccc(C)c1)C(=O)OCC(=O)Nc1c(C)nn(-c2ccccc2)c1C (stereo not drawn)	none
N#C/C(=C/c1cn(-c2ccccc2)nc1-c1cccc(OCc2ccccc2)c1)C(=O)NCCCn1ccnc1	VACV Venus inh inconclusive, HCV inhibitor inconclusive
COc1ccc(C(C(=O)NC2CCCC2)N(C(=O)c2ccco2)c2ccc3c(c2)OCO3)cc1OC (stereo not drawn)	HCMV inh -75.0 (no result: VACV mCherry inh)
CC(=O)Nc1ccc(CN(C)c2c(C)nc3ccc(C(=O)NC4CCN(Cc5ccccc5)CC4)cn23)cc1	HCMV inh -97 (no result: HCV inhibitor)
CCOc1ccc(NS(=O)(=O)c2csc(C(N)=O)c2)cc1	HCMV inh inconclusive
CC1CC(=O)N(CC(=O)NCc2ccc(F)cc2)c2ccccc2S1(=O)=O (stereo not drawn)	none

Screening data: PubChem, National Center for Advancing Translational Sciences (NCATS)
